# Source: PubChem BioAssay (Tox21)
# Records with an inconclusive call do not appear. More than one record can exist for a structure, and the calls need not agree. Active and inactive are the calls of the source. Calls come from the whole dose curve; as a rule, active = well fitted cell-killing curve with a large enough effect in the repeat runs; inconclusive = weak or mixed curves; inactive = no such curve, though single readings can be large or run the other way.
# Assay: qHTS assay to identify small molecule agonists of the peroxisome proliferator-activated receptor delta (PPARd) signaling pathway - cell viability counter screen (AID 743211); note: nearly all actives have a fitted effect of over 55% in size
# Conditions: PPARd-bla HEK293H viability, CellTiter-Glo luminescence, 17 h; series mostly up to 62.6 µM; activity change, negative = cytotoxicity: at the top concentration
# In short: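 Counter screen for cytotoxicity run in parallel with the PPARd reporter screen. Beta-lactamase reporter HEK293H cells exposed to compounds 17 h; ATP-based CellTiter-Glo luminescence quantified viability.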
# % is set by controls: 0 for no effect and ±100 for the full control effect; potency is the fitted concentration of half-maximal effect.
SMILES,"activity change, negative = cytotoxicity",Potency
Cc1c(C)c2c(c(C)c1OC(=O)CCC(=O)O)CC[C@@](C)(CCC[C@H](C)CCC[C@H](C)CCCC(C)C)O2,-6.51% [at 81.1 µM] (inactive),
Nc1ccc2cc(S(=O)(=O)O)cc(O)c2c1N=Nc1ccccc1C(F)(F)F,3.3% (inactive),
O=C(O)c1ccc(Cl)c(Cl)c1,6.92% (inactive),
CC(=O)OCC(C)OC(C)=O (stereo not drawn),-0.14% (inactive),
C=C(C)C(=O)OCC(O)COc1ccc(C(C)(C)c2ccc(OCC(O)COC(=O)C(=C)C)cc2)cc1 (stereo not drawn),,54.9 µM (active)
Cc1cccc(S(=O)(=O)O)c1C,0.11% (inactive),
COCCCC/C(=N\OCCN)c1ccc(C(F)(F)F)cc1,,23.7 µM (active)
O=C1Cc2cc(CCN3CCN(c4nsc5ccccc45)CC3)c(Cl)cc2N1,,29.8 µM (active)
Cc1cc2c(cc1C(F)(F)F)N(C(=O)Nc1ccc(Oc3cccnc3C)nc1)CC2,,44.3 µM (active)
COc1cc(/C=C/C(=O)O[C@H]2CC[C@]34C[C@]35CC[C@]3(C)[C@@H]([C@H](C)CCC=C(C)C)CC[C@@]3(C)[C@@H]5CC[C@H]4C2(C)C)ccc1O,3.01% (inactive),
N#CC1(c2ccc(F)cc2)CCC(=O)CC1,7.48% (inactive),
CCCCN(CCCC)C(=O)N(CCCC)CCCC,3.21% (inactive),
O=C1c2ccccc2Cc2ccccc21,-3.31% [at 81.1 µM] (inactive),
CCCC(C)c1ccccc1O (stereo not drawn),-6.1% (inactive),
O=C1C=CC(=O)N1c1ccc(Cc2ccc(N3C(=O)C=CC3=O)cc2)cc1,,38.9 µM (active)
O=C(NO)C1(NS(=O)(=O)c2ccc(Oc3ccc(F)cc3)cc2)CCOCC1,-7.08% (inactive),
CN(C)CCCOC1(Cc2ccccc2)CCCCCC1,-16.6% (inactive),
Cc1ccc(O)c(C(C)(C)C)c1,,21.8 µM (active) and inactive
